# Measurements from the supplement of paper PMC10849652.
# About 7,900 targets were measured; listed, in parts, are those with a hit and a random draw of the rest. About 0.6% of all pairs of compound and target were hits. Unmarked numbers belong to inactive results.
# What was measured:
# Assay in all cases: log2 fold change, soluble protein after heating vs DMSO (PISA); higher = thermal stabilisation; K562 cells, 10 uM, 30 min; active = over 0.2 and 3.5 SD of the protein, either way, in both replicates (recomputed)
# bafetinib = compound: Cc1ccc(NC(=O)c2ccc(CN3CC[C@H](N(C)C)C3)c(C(F)(F)F)c2)cc1Nc1nccc(-c2cncnc2)n1 [bafetinib]
# In short: (§1)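 Thermal stability values are relative to control samples and come from duplicates. They are expressed as log2 fold changes. For measurement, K562 cells (2×10^6 cells/mL) received 10 μM compound for 30 min, and aliquots were heated for 3 min over 48°C-58°C, pooled, and extracted at 4°C in PBS with 0.5% NP-40. Soluble protein, the supernatant after 21,000xg for 90 min, was quantified by TMTpro 16plex LC-MS/MS with equalised channel sums.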
# [1] = compound: Cc1cccc(CC(=O)N2CCc3c2ccc(-c2cn(C)c4ncnc(N)c24)c3F)n1
# In short: as §1
# nilotinib = compound: Cc1cn(-c2cc(NC(=O)c3ccc(C)c(Nc4nccc(-c5cccnc5)n4)c3)cc(C(F)(F)F)c2)cn1 [nilotinib]
# In short: as §1
# [2] = compound: Cc1nc(Nc2n[nH]c3c2CN(C(=O)N[C@H](CN(C)C)c2ccccc2)C3(C)C)c2sccc2n1
# In short: as §1
# dasatinib = compound: Cc1nc(Nc2ncc(C(=O)Nc3c(C)cccc3Cl)s2)cc(N2CCN(CCO)CC2)n1 [dasatinib]
# In short: as §1
# [3] = compound: Cc1ncc(-c2ccnc(Nc3ccc(S(C)(=O)=O)cc3)n2)n1C(C)C
# In short: as §1
# [4] = compound: Cn1cc(-c2ccc3c(c2)CCN3C(=O)Cc2cccc(C(F)(F)F)c2)c2c(N)ncnc21
# In short: as §1
# [5] = compound: Cn1cc(-c2ccc3nnc(C(F)(F)c4ccc5ncccc5c4)n3n2)cn1
# In short: as §1
# tipifarnib = compound: Cn1cncc1[C@@](N)(c1ccc(Cl)cc1)c1ccc2c(c1)c(-c1cccc(Cl)c1)cc(=O)n2C [tipifarnib]
# In short: as §1
# mubritinib = compound: FC(F)(F)c1ccc(/C=C/c2nc(COc3ccc(CCCCn4ccnn4)cc3)co2)cc1 [mubritinib]
# In short: as §1
# UniProt Q13948, sequence (Q13948 whole entry, looked up): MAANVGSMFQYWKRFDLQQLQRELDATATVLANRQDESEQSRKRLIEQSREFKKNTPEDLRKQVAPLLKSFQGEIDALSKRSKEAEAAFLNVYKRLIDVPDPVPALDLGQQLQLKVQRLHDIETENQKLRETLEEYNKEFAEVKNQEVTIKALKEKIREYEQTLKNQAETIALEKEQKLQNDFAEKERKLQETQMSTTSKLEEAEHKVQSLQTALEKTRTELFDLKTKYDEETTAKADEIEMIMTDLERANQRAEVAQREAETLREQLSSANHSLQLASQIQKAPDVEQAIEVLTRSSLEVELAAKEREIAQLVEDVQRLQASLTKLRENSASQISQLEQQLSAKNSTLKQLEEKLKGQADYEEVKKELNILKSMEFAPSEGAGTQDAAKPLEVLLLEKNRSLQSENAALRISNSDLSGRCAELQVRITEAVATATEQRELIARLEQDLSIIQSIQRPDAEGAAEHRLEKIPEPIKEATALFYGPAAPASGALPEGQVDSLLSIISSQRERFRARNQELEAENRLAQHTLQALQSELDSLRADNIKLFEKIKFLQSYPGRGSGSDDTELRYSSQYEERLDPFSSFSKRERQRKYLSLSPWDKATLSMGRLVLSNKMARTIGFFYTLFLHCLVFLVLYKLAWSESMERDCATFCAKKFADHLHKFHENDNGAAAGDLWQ
# UniProt Q9UPT5, sequence (Q9UPT5 whole entry, looked up): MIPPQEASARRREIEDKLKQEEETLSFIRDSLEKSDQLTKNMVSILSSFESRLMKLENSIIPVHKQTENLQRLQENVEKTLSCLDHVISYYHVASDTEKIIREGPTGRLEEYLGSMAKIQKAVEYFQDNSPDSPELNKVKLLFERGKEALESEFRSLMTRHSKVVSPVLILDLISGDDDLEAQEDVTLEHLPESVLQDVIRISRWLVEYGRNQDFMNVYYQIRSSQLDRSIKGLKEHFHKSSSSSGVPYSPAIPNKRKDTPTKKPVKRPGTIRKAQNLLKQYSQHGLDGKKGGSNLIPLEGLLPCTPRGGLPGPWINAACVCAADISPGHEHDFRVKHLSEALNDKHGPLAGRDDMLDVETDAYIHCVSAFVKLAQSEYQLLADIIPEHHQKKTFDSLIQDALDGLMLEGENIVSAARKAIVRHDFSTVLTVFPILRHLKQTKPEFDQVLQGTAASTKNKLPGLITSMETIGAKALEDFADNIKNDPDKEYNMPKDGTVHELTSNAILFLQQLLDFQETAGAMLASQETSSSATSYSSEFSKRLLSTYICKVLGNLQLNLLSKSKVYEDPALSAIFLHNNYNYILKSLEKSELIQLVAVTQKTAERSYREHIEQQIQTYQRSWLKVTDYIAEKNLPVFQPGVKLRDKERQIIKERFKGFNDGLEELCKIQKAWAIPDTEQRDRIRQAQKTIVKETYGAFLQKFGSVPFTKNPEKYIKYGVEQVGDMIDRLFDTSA
# UniProt O60610, sequence (O60610 whole entry, looked up): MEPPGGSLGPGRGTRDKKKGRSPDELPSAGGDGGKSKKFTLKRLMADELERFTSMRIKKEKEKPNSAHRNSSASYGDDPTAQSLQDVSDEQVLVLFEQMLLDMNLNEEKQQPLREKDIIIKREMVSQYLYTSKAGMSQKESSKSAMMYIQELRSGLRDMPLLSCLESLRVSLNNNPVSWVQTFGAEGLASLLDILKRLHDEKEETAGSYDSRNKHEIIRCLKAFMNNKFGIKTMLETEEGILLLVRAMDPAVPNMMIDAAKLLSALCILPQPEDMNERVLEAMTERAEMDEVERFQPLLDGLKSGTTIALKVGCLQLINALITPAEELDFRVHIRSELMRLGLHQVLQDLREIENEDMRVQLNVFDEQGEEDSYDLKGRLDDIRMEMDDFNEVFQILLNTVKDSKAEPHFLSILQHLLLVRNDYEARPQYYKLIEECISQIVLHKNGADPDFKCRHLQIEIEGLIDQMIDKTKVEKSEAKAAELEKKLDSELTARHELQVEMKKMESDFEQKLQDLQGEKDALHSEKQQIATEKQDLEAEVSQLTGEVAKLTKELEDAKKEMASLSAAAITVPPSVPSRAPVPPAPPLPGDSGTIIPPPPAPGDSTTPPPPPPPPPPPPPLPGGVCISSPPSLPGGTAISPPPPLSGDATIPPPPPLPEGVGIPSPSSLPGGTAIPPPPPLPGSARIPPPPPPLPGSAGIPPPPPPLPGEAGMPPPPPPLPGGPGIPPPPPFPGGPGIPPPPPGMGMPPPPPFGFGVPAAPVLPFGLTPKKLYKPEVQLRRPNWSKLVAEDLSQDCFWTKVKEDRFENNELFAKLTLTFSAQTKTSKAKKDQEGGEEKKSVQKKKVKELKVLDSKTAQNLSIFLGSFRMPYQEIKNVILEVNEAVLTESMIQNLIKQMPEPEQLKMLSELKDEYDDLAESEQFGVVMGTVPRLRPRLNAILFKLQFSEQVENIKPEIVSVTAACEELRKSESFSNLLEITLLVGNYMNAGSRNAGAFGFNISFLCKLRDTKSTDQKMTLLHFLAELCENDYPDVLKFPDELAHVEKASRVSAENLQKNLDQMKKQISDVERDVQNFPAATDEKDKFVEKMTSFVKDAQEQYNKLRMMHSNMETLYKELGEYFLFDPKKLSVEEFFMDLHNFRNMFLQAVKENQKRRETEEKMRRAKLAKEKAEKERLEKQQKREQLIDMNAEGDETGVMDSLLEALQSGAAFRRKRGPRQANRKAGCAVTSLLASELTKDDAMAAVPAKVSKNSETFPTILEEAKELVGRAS
# UniProt Q96LJ7, sequence (Q96LJ7 whole entry, looked up): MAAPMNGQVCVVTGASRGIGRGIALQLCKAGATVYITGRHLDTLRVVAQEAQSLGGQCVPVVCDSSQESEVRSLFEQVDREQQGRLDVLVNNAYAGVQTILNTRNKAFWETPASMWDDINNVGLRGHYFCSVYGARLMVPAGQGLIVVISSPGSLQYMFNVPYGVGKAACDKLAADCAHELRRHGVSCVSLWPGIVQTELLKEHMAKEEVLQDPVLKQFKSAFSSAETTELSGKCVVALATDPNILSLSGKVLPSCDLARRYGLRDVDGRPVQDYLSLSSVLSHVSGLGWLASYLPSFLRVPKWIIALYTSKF
# UniProt Q16643, sequence (Q16643 whole entry, looked up): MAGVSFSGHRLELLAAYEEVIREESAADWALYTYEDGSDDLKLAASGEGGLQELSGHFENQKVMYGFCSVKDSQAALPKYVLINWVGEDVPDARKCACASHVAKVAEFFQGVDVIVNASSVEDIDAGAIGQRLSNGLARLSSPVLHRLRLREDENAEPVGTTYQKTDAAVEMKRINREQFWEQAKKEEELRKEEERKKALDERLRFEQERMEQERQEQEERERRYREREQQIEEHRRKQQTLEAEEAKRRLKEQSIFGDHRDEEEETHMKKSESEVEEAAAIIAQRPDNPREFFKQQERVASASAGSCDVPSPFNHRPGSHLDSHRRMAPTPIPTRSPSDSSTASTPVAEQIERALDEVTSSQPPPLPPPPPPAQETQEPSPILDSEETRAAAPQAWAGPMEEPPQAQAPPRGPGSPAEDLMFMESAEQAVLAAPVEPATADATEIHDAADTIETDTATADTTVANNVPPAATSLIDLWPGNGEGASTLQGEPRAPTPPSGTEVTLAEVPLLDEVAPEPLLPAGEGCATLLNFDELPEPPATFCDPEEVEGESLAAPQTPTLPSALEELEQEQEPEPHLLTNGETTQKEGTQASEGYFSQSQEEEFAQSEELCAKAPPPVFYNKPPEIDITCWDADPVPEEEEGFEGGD
# UniProt Q99615, sequence (Q99615 whole entry, looked up): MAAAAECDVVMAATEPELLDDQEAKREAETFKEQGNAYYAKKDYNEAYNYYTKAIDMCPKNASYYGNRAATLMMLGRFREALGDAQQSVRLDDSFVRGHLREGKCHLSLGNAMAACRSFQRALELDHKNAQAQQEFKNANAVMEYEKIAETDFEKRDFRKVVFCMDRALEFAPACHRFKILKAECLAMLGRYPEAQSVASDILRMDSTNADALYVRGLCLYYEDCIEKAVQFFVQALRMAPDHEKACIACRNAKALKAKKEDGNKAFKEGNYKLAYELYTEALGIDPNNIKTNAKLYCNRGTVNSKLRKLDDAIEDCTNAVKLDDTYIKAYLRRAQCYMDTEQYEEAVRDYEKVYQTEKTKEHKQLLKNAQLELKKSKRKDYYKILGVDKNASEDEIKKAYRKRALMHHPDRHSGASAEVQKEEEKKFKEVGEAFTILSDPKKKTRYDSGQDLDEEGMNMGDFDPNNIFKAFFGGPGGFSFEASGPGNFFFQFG
# UniProt Q9H2P9, sequence (Q9H2P9 whole entry, looked up): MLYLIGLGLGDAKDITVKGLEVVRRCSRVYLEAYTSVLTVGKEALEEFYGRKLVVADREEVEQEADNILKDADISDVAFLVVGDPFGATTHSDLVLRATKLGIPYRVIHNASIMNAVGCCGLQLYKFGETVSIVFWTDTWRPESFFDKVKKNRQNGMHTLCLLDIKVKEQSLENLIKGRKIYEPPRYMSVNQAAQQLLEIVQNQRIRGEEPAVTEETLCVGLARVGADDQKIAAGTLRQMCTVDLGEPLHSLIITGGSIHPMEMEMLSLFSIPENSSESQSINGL
# UniProt Q96KC8, sequence (Q96KC8 whole entry, looked up): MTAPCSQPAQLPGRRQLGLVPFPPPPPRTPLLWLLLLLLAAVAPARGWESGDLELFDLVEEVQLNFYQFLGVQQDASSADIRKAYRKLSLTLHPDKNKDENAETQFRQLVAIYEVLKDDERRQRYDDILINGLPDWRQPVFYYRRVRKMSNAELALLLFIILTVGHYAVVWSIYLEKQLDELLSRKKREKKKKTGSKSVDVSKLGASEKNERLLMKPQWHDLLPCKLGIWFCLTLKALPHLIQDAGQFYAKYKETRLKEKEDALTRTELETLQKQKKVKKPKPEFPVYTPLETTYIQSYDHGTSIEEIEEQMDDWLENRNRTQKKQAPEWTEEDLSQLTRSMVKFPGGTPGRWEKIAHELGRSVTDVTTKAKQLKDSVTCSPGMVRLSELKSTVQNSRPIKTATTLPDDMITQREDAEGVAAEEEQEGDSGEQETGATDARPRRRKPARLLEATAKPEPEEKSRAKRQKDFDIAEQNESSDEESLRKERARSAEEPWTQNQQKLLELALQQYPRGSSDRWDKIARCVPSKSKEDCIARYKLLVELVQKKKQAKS
Target,log2 fold change (bafetinib),log2 fold change [1],log2 fold change (nilotinib),log2 fold change [2],log2 fold change (dasatinib),log2 fold change [3],log2 fold change [4],log2 fold change [5],log2 fold change (tipifarnib),log2 fold change (mubritinib)
DDX4 (UniProt Q9NQI0),0.244,-0.511,-0.172,-0.187,0.107,-0.068,-0.217,0.052,0.268,-0.484
EXOC1 (UniProt Q9NV70),0.061,0.025,-0.034,-0.069,-0.126,-0.051,-0.008,0.026,-0.098,0.032
ETNK1 (UniProt Q9HBU6),-0.042,0.037,-0.043,0.08,-0.07,0.06,0.026,0.008,-0.183,0.036
EPHX2 (UniProt E5RI53),-0.17,–,–,–,–,–,–,–,–,–
DDX46 (UniProt Q7L014),0.196,0.094,0.271,-1.44 (active),-0.084,0.1,0.104,0.102,-0.113,0.604 (active)
EDC3 (UniProt Q96F86),-0.022,-0.013,-0.142,-0.127,-0.006,-0.151,-0.019,-0.006,-0.035,0
DNTTIP2 (UniProt Q5QJE6),0.148,-0.05,0.064,-0.02,0.148,-0.29,-0.104,-0.035,0.256,-0.074
EXOC4 (UniProt Q96A65),0.012,0.11,-0.068,-0.155,-0.15,-0.031,-0.026,0.013,-0.088,0.078
CTSV (UniProt O60911),-0.696 (active),-0.24,0.036,0.142,0.061,-0.056,0.016,-0.002,0.026,-0.009
FAM160B1 (UniProt Q5W0V3),-0.018,0.023,-0.032,-0.049,-0.082,-0.014,-0.053,-0.039,0.115,0.023
DBN1 isoform 3 (UniProt Q16643),-0.106,0.032,-0.05,-0.043,0.264 (active),-0.041,-0.22,-0.069,0.086,0
EPHX2 (UniProt P34913),0.131,-0.097,0.152,-0.029,-0.041,0.073,0.051,0.016,0.065,0.11
CUX1 isoform 2 (UniProt Q13948),0.051,0.042,-0.001,-0.029,-0.084,0.078,0.072,0.063,0.062,0.007
E2F4 (UniProt Q16254),-0.053,-0.026,-0.016,-0.141,-0.095,0.012,-0.007,-0.006,-0.009,0.01
DNAJC1 (UniProt Q96KC8),-0.185,-0.026,-0.035,0.016,-0.064,0.002,0.028,0.047,0.039,0.041
DHRS1 (UniProt Q96LJ7),0.352,0.316,0.638,-0.076,0.02,-0.14,1.1 (active),-0.106,0.717,0.178
EEF1D isoform 2 (UniProt P29692),0.025,-0.011,-0.066,-0.01,-0.051,0,-0.007,-0.044,-0.103,0.081
DHCR24 (UniProt Q15392),1.39 (active),-0.001,-0.03,0.025,0.127,0.577,0.292,0.043,-0.006,0.47
DIAPH1 (UniProt O60610),0.088,0.057,-0.011,-0.197,-0.055,0.077,-0.083,-0.035,-0.077,0.039
EIF4E isoform 2 (UniProt P06730),0.012,0.05,0.199,-0.072,0.013,0.272,0.125,0.082,-0.029,0.045
DTWD1 (UniProt Q8N5C7),0.006,-0.014,0.057,0,0.001,0.082,0.051,-0.027,-0.02,0.02
DPH5 isoform 5 (UniProt Q9H2P9),0.025,0.037,0.013,-0.023,0.253 (active),0.003,0.085,0.006,-0.121,0.049
CTSB (UniProt P07858),-0.842 (active),-0.038,0.001,-0.028,-0.008,-0.029,0.014,0.033,0.008,-0.007
EEF1G isoform 2 (UniProt P26641),0.033,0.083,-0.034,-0.03,-0.032,0.045,-0.03,-0.05,-0.124,0.028
DHX40 (UniProt Q8IX18),-0.033,0.038,-0.052,-0.289 (active),-0.229,0.118,0.103,0.035,0.017,0.084
DHX16 (UniProt O60231),0.001,0.044,-0.031,0.019,-0.095,-0.006,0.059,0.002,-0.04,0.147
DNAJC7 (UniProt Q99615),-0.047,0.031,-0.107,-0.048,-0.136,0.024,0.068,0.058,-0.012,0.037
EXOC7 (UniProt Q9UPT5),-0.026,0.014,-0.046,-0.139,-0.234,-0.035,0.002,0,-0.089,-0.011
EIF4A1 (UniProt P60842),0.032,0.014,-0.135,-0.063,-0.114,-0.047,0.036,-0.022,-0.058,-0.08
DPP8 (UniProt Q6V1X1),-0.054,-0.035,0.027,-0.019,0.014,-0.001,0.048,0.054,0.065,0.036
